HCV inhibitor: HCV inhibition | Huh7.5.1 HCVcc-Cre infection, luciferase reporter, 44 h | Potency, µM (highest dose often 41.8 µM), usual class: inhibitors | AID 651820 | hit rate 3.4% among 340,000
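Antiviral activity was scored by luciferase reporter output from cells infected with HCVcc-Cre (~0.5 moi) in presence of compound, 44 h infection period, cells seeded 1,000/well 4 h prior.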
Pf growth 48h: P. falciparum growth inhibition at 48 hours (one generation) | hit rate 5.9% among 310,000 | Potency, µM (series often up to 28.7 µM), usual class: inhibitors | P. falciparum luciferase growth in erythrocytes, 48 h | AID 504832
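Here the parasites carry a stable luciferase gene and grow inside erythrocytes in Albumax-based RPMI medium with compound for one erythrocytic cycle. Activity is scored as loss of luminescent signal.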
Shiga inhibitor: blocks Shiga toxin action in Vero cells; Vero cells, Shiga toxin protein synthesis inhibition reporter; inhibition, % at 38.7 µM; hit rate 9.2% among 290,000; AID 2315; in the data active = inhibition mostly above about 28%, no sharp cut-off; inactive = mostly below about 43%
HCMV inh: human cytomegalovirus inhibition | HFF cells, HCMV-luciferase reporter, 72 h; hits give low values | activity change, negative = inhibition, % at 57.5 µM | hit rate 4.5% among 410,000 | AID 1259415; in the data active = activity change below about -60%; inconclusive = no clear call, values can overlap the other calls; inactive = above about -39%
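HFF cells seeded 16 h at 37C, treated with compounds, infected with luciferase-reporter HCMV at MOI 1 PFU/cell; luciferase read at 72 h post infection, normalized to buffer-only and Salinomycin controls.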
Pf growth 96h: P. falciparum growth inhibition at 96 hours. P. falciparum luciferase reporter growth, 96 h. Potency, µM (highest dose often 28.7 µM), actives largely listed as inhibitors. hit rate 6.9% among 320,000
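Readout is luminescence from an integrated firefly luciferase in P. falciparum. Red cells, 2% hematocrit and 0.05% parasitemia final, were cultured with compound through two parasite generations (96 hours) at 37 C, 5% CO2.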
CHX counter: counter-screen hit for Shiga toxin inhibitors, cycloheximide; hit rate 12% among 300,000; max response, %; AID 2314; cell reporter, cycloheximide protein synthesis inhibition counterscreen; in the data active = max response mostly above about 13%, no sharp cut-off; inactive = mostly below about 14%; note: read at 38.3 µM for the half of the compounds with a filed dose
A number is an active result; 0 = inactive; ? = inconclusive; - = no result shown; [ ] = remark or other dose. A selection: hits, their analogues and other compounds. The true share with any hit is near 21%. Unless noted, calls come from the whole dose curve; as a rule, active = well fitted inhibition curve with a large enough effect; inconclusive = small, poorly fitted or top-dose-only effect, or another doubt; inactive = no such curve, though single readings can be large or run the other way.

SMILES | HCV inhibitor | Pf growth 48h | Shiga inhibitor | HCMV inh | Pf growth 96h | CHX counter
CCCC(=O)Nc1ccc2oc(-c3cccnc3)nc2c1 | 0 | 0 | 54 | 0 | - | 25
Cn1nnnc1SCC(=O)NCc1ccccc1 | 0 | 0 | 0 | 0 | 0 | 0
O=C(N1CCOCC1)N1CCN(c2nc(-c3ccccc3)cs2)CC1 | 0 | ? | 0 | 0 | - | 30
C/C(=N\NC(=O)c1cc2ccccc2cc1O)c1ccc(C)o1 | 0 | ? | 0 | 0 | 0 | 0
CCc1cc2c(=O)c(-n3cnc4ccccc43)coc2cc1O | 0 | ? | 0 | 0 | ? | 0
COC(=O)C(Cc1ccc(O)cc1)NC(=O)C(CC(=O)OC(C)(C)C)NC(=O)OC(C)(C)C (stereo unspecified) | 0 | 0 | 0 | 0 | 0 | 0
Cc1ccc(C2=NC(=O)/C(=C/c3cc(O)c(O)c(Br)c3)S2)cc1 | 0 | 10µM | 0 | 0 | 0 | 0
O=C1NC(Cc2ccc(O)cc2)c2nc3ccc(F)cc3c(=O)n2-c2cc3ccccc3cc21 (stereo unspecified) | - | - | - | -101 | - | -
CCC(c1nnnn1Cc1ccco1)N(Cc1cc2cc(C)cc(C)c2[nH]c1=O)CC1CCCO1 (stereo unspecified) | ? | ? | 0 | 0 | 0 | 0
C/C(=N\NC(=O)COc1ccccc1-c1ccccc1)c1ccc(O)cc1O | 11.2µM | ? | 0 | -76.1 | ? | 0
CCOC(=O)c1c(C)oc2nc(C)nc(NCC3CCN(Cc4ccccc4C)CC3)c12 | - | - | - | -104 | - | -
O=C(NCc1ccccc1)NC(=O)c1ccc(Cl)cc1 | 0 | - | - | 0 | - | -
COc1ccccc1/C=N/N1C(=O)C(CC(=O)Nc2ccc([N+](=O)[O-])cc2OC)SC1=Nc1cccc(C)c1C (stereo unspecified) | - | 3.7µM | 0 | ? | ? | 0
CCCCOc1ccc(C(=O)Nc2cccc(C)n2)cc1 | ? | 0 | 73.6 | 0 | 0 | 43.2
O=C(N[C@H]1CP(=O)(Oc2ccccc2)O[C@H](COCc2ccccc2)[C@H]1O)C(Cl)(Cl)Cl (stereo partly specified) | 0 | ? | 0 | 0 | 11.7µM | 25.2
C/C(=N\NC(=O)c1ccc(N/N=C(\C)c2ccc(O)cc2)cc1)c1ccc(O)cc1 | ? | 0 | 68 | 0 | 0 | 40
NC(=O)c1c(-c2ccc(Cl)cc2Cl)csc1NC(=O)Cc1ccccc1 | ? | ? | 0 | -65 | 0 | 16
Cc1cc(C)cc(NC(=O)C(=O)NC(C)c2ccccc2)c1 (stereo unspecified) | - | - | - | 0 | - | -
CCC(C(=O)O)N1C(=O)C2CCCCC2C1=O (stereo unspecified) | 0 | 0 | 0 | 0 | 0 | 0
CCOc1ccc(N2CC(C(=O)Nc3cccc(S(=O)(=O)N4CCOCC4)c3)CC2=O)cc1 (stereo unspecified) | - | - | - | 0 | - | -
CC(/C=C1\SC(=O)N(CC(=O)Nc2cccc(O)c2)C1=O)=C\c1ccccc1 | ? | 0 | 0 | 0 | ? | 0
Cc1cc(OCC(=O)NCCc2cccc(F)c2)c2c(C)cc(=O)oc2c1 | ? | ? | 0 | 0 | ? | 0
COC(=O)c1cc(S(=O)(=O)N2CCN(c3cccc(OC)c3)CC2)cn1C | 0 | 0 | 0 | ? | 0 | 0
COCCCNC(=O)c1sc2nc(C)c(C(=O)Nc3ccc(C)cc3C)c(-c3ccc(Cl)cc3)c2c1N | - | - | - | 0 | - | -
COc1ccc(CCN2CC(C(=O)N(C)CC(=O)Nc3cccc(F)c3)CC2=O)cc1OC (stereo unspecified) | 0 | 0 | 0 | 0 | 0 | 0
SMILES | HCV inhibitor | Pf growth 48h | Shiga inhibitor | HCMV inh | Pf growth 96h | CHX counter
CCN(CC)C(=O)c1ccc2c(c1)N(Cc1c(F)cccc1Cl)C(=O)c1ccccc1S2 | - | - | - | 0 | - | -
CCC(C)C(=O)Nc1nc2ccc(OC)cc2s1 (stereo unspecified) | 0 | 0 | 71 | 0 | 0 | 42
CCCn1nnc(NC(=O)c2ccc(OCC)c(Cl)c2)n1 | ? | 13µM | 0 | 0 | 0 | 20
COc1cc(C(CC(=O)Nc2ccc(F)cc2F)N2Cc3ccccc3C2=O)cc(OC)c1OC (stereo unspecified) | - | - | - | 0 | - | -
COc1ccccc1NC(=O)N[C@H]1CC[C@@]23CCCN2C(=O)CCC[C@H]3C1Cc1ccccc1 (stereo partly specified) | - | - | - | 0 | - | -
O=C(NN1CCCCC1)c1cccc(COc2ccc(Cl)cc2)c1 | ? | 0 | 89.9 | 0 | 0 | 76.4
CC(=O)N(/N=C1\Sc2ccccc2C1=O)c1ccccc1 | 0 | 0 | 36.5 | 0 | 0 | 39.8
CCOC(=O)Cc1ccc(NC(=O)NCc2c(-n3cccc3)sc3c2CCCC3)cc1 | - | - | - | 0 | - | -
COCCCN1CN(S(=O)(=O)c2cccs2)c2nc3ccccc3nc21 | 0 | 0 | 0 | 0 | ? | 0
CC(C)CC(=O)Nc1ccc(Cl)c(-c2nc3ccccc3[nH]2)c1 | - | - | - | 0 | - | -
Cc1ccc(Sc2ccccc2CN(C)C)c(N)c1 | - | - | 0 | - | - | 25
C#CC[N+]1(CC#Cc2ccccc2)CCOCC1 | 0 | - | 0 | 0 | 0 | 16
NC(=O)c1nsc(C(=O)N(Cc2ccco2)C(C(=O)NCc2ccc(F)cc2)c2ccc(O)cc2)c1N (stereo unspecified) | 0 | ? | 0 | 0 | 0 | 0
CCOC(=O)c1ccc(NC(=O)Nc2ncccc2C)cc1 | 0 | 0 | 0 | 0 | 0 | 0
Cc1cc(NC(=O)Nc2nnc(N(C)Cc3ccccc3)s2)ccc1Br | - | - | - | 0 | - | -
CC(=O)N1CCN(c2nc(-c3cccs3)nc3ccccc23)CC1 | 11µM | ? | 0 | 0 | 0 | 0
Cc1ccc[n+](CC(=O)/C=C2\N(C)c3ccccc3C2(C)C)c1 | 0 | ? | 0 | -98 | 0.37µM | 0
CN(C)C(/C=C/Nc1ccc(O)cc1)=C(C#N)C#N | 0 | ? | 0 | 0 | 9.3µM | 0
COc1ccccc1CN1CC(C(=O)N2CCC(OC)CC2)CCC1=O (stereo unspecified) | 0 | 0 | 0 | -64 | ? | 0
Cc1ccc(C(=O)Nc2c(C)nc3ccccn3c2=O)cc1C | - | - | - | 0 | - | -
COc1ccccc1OCC(=O)Nc1c2c(nn1-c1ccccc1)CS(=O)(=O)C2 | 0 | 0 | 0 | 0 | 0 | 0
CC(CCCC(C)(C)O)NC(=O)c1ccc2oc(CCc3ccccc3)nc2c1 (stereo unspecified) | ? | 0 | 0 | 0 | 0 | 14.2
C[C@@H]1NC(=O)N[C@@H]1CCCCCC(=O)O | 0 | - | - | 0 | - | -
Cc1c(NC2(C#N)CCCCC2)c(=O)n(-c2ccccc2)n1C | 0 | 0 | 0 | 0 | 0 | 0
NC(=O)c1ccccc1OCCOc1ccc(Br)cc1 | ? | 0 | 57 | ? | 0 | 17
SMILES | HCV inhibitor | Pf growth 48h | Shiga inhibitor | HCMV inh | Pf growth 96h | CHX counter
CCOc1ccc(-c2cc(C(=O)Nc3ccc4c(c3)OCCO4)c3ccccc3n2)cc1 | ? | 0 | 52 | 0 | 0 | 23
Cc1ccc(/C(N)=N/OC(=O)c2cccc(Cn3cc(C(F)(F)F)ccc3=O)c2)cc1 | ? | ? | 0 | 0 | ? | 0
CC(=O)C1=C(O)C(=O)N(c2cc(C(C)(C)C)on2)C1c1ccc(Br)cc1 (stereo unspecified) | 0 | 10.4µM | 0 | 0 | - | 0
CCCC(=O)NC(c1ccc(OC)c(OC)c1)c1cc(Cl)c2cccnc2c1O (stereo unspecified) | 0 | 9.3µM | 0 | -99 | ? | 0
CNc1ccccc1C(C)(C)c1cc(-c2cccc(OC)c2)no1 | ? | ? | 0 | -83 | ? | 0
COC(=O)c1cc(S(=O)(=O)NCC2CCN(Cc3ccccc3F)CC2)c[nH]1 | 0 | 0 | 0 | 0 | 0 | 0
COCCN1C(=O)c2cc(C(=O)Nc3ccc(C)c(F)c3)ccc2C1Nc1ccc(C)c(F)c1 (stereo unspecified) | 0[8.37 µM] | ? | 94 | 0 | ? | 32
COC(=O)C1CCN(C(=O)c2ccc3nccnc3c2)CC1 | 0 | 0 | 0 | 0 | ? | 0
CC(C)CCNC(=O)CN(C(=O)CCC(=O)Nc1ccccn1)c1ccc(F)c(Cl)c1 | 0 | ? | 0 | 0 | 0 | 0

Screening data (PubChem BioAssay)
